Screening results from PubChem BioAssay.
A selection: hits, their analogues and other compounds. The true share with any hit is near 19%.
ELG1 repair inh: blocks ELG1-dependent DNA repair in HEK293T cells; HEK293T ELG1-luciferase reporter, luminescence, 16 h; DNA damage induced by 5-fluorouridine; Potency, µM (highest dose often 46.1 µM), for inactives: at the highest dose activity change, negative = inhibition, usual class: inhibitors; 330,000 compounds, 2.3% hits; AID 504467; further: potency means the concentration at half of the fitted maximal effect; nearly all actives have a fitted effect of over 55% in size
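5-Fluorouridine DNA damage + compound/DMSO, 2,000 cells/well, 16 h, 37 °C/5% CO2. ONE-Glo, 30 min RT, luminescence. Readout = decrease in reporter signal.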
DT40 TDP1 CPT: DT40-hTDP1 cell growth loss with CPT; chicken DT40 Tdp1-/-;hTDP1 cells + 20 nM CPT, ATP luminescence, 48 h; Potency, µM (top dose mostly 46.2 µM), inactives show at the top dose activity change, negative = growth inhibition, usual class: inhibitors; 420,000 compounds, 12% hits; further: potency means the concentration at half of the fitted maximal effect; nearly all actives have a fitted effect of over 55% in size
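Chicken DT40 Tdp1-/- cells complemented with human TDP1, 400 cells/well, exposed to compounds plus 20 nM camptothecin for at least 48 h at 37 C; viability read as ATP content by CellTiter-Glo luminescence.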
IL1B secr inh: inflammasome signaling inhibition, IL-1 beta readout; THP-1 LPS/ATP IL-1B secretion, AlphaLISA, 16 h; hits give low values; 360,000 compounds, 4.7% hits; activity change, % at 57.5 µM; in the data active means activity change below about -50%; inconclusive means mostly about -30% to -49%
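Secreted IL-1B measured by AlphaLISA bead assay after 16 h compound exposure of THP-1 cells; compounds (final up to 57.5 uM) added 1 h before LPS (250 ng/mL) and ATP (1.25 mM) stimulation; lower signal means less secretion.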
TDP1 cell noCPT: qHTS for Inhibitors of human tyrosyl-DNA phosphodiesterase 1 (TDP1): qHTS in cells in absence of CPT; AID 686978, 2013; 420,000 compounds, 15% hits; Potency, µM (top dose mostly 46.2 µM), for inactives: at the top dose activity change, negative = growth inhibition, hits mostly inhibitors; DT40 Tdp1-/- hTDP1 cells, no CPT, ATP luminescence, 48 h; further: potency means the concentration at half of the fitted maximal effect; nearly all actives have a fitted effect of over 55% in size
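Growth kinetics read by CellTiter-Glo luminescence after ≥48 hr at 37 °C. Cells: DT40 Tdp1-/- stably carrying human TDP1, 400 per well, compound exposure in the absence of CPT (DMSO vehicle).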
HT1080NT lethal: kills 2HG-producing HT-1080-NT fibrosarcoma cells | AID 686970 | 360,000 compounds, 1.6% hits | HT-1080-NT fibrosarcoma viability, CellTiter-Glo ATP luminescence, 48 h | Potency, µM (series often up to 46.1 µM), inactives show top-dose activity, negative = less viability, actives largely listed as cytotoxic;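 further: NT is the 2HG producing partner of a matched IDH1 knockdown line; potency means the concentration at half of the fitted maximal effect; 0% = DMSO-treated cells and -100% = media-only wells without cells; nearly all actives have a fitted effect of over 55% in size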
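Luminescent CellTiter-Glo readout after 48 hours of compound exposure at 37 degrees C defined viability of HT-1080-NT cells. Activity was normalized to DMSO wells and cell-free media wells; concentration-response curves were fitted and assigned curve classes.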
HT1080 IDH1KD tx: toxicity to HT-1080 IDH1 knockdown cells (counter line) | HT-1080 IDH1 knockdown viability, ATP luminescence, 48 h | Potency, µM (top dose mostly 46.1 µM), for the others: top-dose activity, negative = toxicity, actives largely listed as cytotoxic | 360,000 compounds, 2% hits | AID 686971;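 further: potency means the concentration at half of the fitted maximal effect; 0% = DMSO wells and -100% = cell-free medium wells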
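Luminescent ATP read-out (CellTiter-Glo, 10 min at room temperature) after 48 h compound exposure at 37 °C gave viability of IDH1-knockdown HT-1080 cells. Activity was normalised to DMSO and cell-free wells, then fitted as concentration-response curves.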
Active calls of the source: *. Unless noted, the call rests on the fitted dose curve; in most records, active means well fitted curve in the direction sought with a large enough effect; inconclusive means small, poorly fitted or top-dose-only effect, or another doubt; inactive means no such curve, though single readings can be large; an effect the other way counts as inactive or inconclusive. Unless noted, on the % scale 0 is the no-effect control and ±100 the full control effect.

Screening Cc1ccc(C)c(NC(=O)Cn2c(=O)n(CC(=O)NCCc3ccccc3)c(=O)c3ccccc32)c1 returned DT40 TDP1 CPT 1% and TDP1 cell noCPT inconclusive.
For Cc1cccc(C(=O)OCc2cc(=O)n3ccsc3n2)c1 the results were DT40 TDP1 CPT 1% and TDP1 cell noCPT 5%.
For CN1CCN(c2ccc(C(=O)c3ccccc3)cc2[N+](=O)[O-])CC1 the results were ELG1 repair inh 2%, DT40 TDP1 CPT 0%, IL1B secr inh -53*, TDP1 cell noCPT inconclusive, HT1080NT lethal -1% and HT1080 IDH1KD tx 24%.
Screening O=C(Nc1ccccc1)c1cc2ccccc2o1 returned ELG1 repair inh inconclusive, DT40 TDP1 CPT -30%, IL1B secr inh -6, TDP1 cell noCPT inconclusive, HT1080NT lethal inconclusive and HT1080 IDH1KD tx inconclusive.
For COC(=O)c1ccc(NC(=O)CN2C(=O)c3cccc4cccc2c34)cc1 the results were DT40 TDP1 CPT -17% and TDP1 cell noCPT -21%.
Screening C(=N\Nc1nc2ccccc2[nH]1)/C1CCCCC1 returned ELG1 repair inh 5%, DT40 TDP1 CPT 18µM*, IL1B secr inh 38, TDP1 cell noCPT inconclusive, HT1080NT lethal inconclusive and HT1080 IDH1KD tx inconclusive.
Nc1ccc(N(CCO)CCO)cc1 was read as ELG1 repair inh -2%, DT40 TDP1 CPT 12µM*, IL1B secr inh -8, TDP1 cell noCPT 21µM*, HT1080NT lethal -15% and HT1080 IDH1KD tx -8%.
O=C(NC(=S)Nc1ccc(N2CCOCC2)cc1)c1ccc2c(c1)OCCO2 was read as ELG1 repair inh inconclusive, DT40 TDP1 CPT inconclusive, IL1B secr inh -2, TDP1 cell noCPT 23µM*, HT1080NT lethal -14% and HT1080 IDH1KD tx -19%.
`O=C(/C=C/c1ccc2c(c1)OCO2)c1ccccn1` gave ELG1 repair inh inconclusive, DT40 TDP1 CPT 23µM*, IL1B secr inh -1, TDP1 cell noCPT 18µM*, HT1080NT lethal 26µM* and HT1080 IDH1KD tx inconclusive.
Screening C=CCn1c(C)cc(C(=O)CN2C(=O)c3ccccc3S2(=O)=O)c1C returned ELG1 repair inh inconclusive, DT40 TDP1 CPT -31%, IL1B secr inh -3, TDP1 cell noCPT -21%, HT1080NT lethal -5% and HT1080 IDH1KD tx -2%.
For Cc1ccc(OCCn2c(C3CC(=O)N(Cc4ccccc4)C3)nc3ccccc32)cc1 (stereo unspecified) the results were ELG1 repair inh 15µM*, DT40 TDP1 CPT inconclusive, IL1B secr inh -22, TDP1 cell noCPT 15µM*, HT1080NT lethal -23% and HT1080 IDH1KD tx -22%.
Screening C=CCn1c(-c2cc(-c3ccccc3)sc2N)n[nH]c1=S returned ELG1 repair inh -7%, DT40 TDP1 CPT 11%, IL1B secr inh 13, TDP1 cell noCPT inconclusive, HT1080NT lethal 10% and HT1080 IDH1KD tx 16%.
CCOc1ccc(-c2cc(C(=O)Nc3ccc(C)c(NS(C)(=O)=O)c3)[nH]n2)c(C)c1 was read as DT40 TDP1 CPT 18µM*, IL1B secr inh -2, TDP1 cell noCPT inconclusive, HT1080NT lethal -27% and HT1080 IDH1KD tx inconclusive.
CC(C)(c1ccc(O)cc1)c1ccc(O)c(C(=O)O)c1 was read as DT40 TDP1 CPT 2%, IL1B secr inh 6, TDP1 cell noCPT -14%, HT1080NT lethal 0% and HT1080 IDH1KD tx 0%.
`Cc1c(NC(=O)/C=C/c2cn(-c3ccccc3)nc2-c2ccc(F)cc2)c(=O)n(-c2ccccc2)n1C` gave ELG1 repair inh 4%, DT40 TDP1 CPT 15µM*, IL1B secr inh -7, TDP1 cell noCPT inconclusive, HT1080NT lethal -6% and HT1080 IDH1KD tx 0%.
`COc1ccc(C(C)=O)cc1COC(=O)Cc1n[nH]c(=O)c2ccccc12` gave ELG1 repair inh 2%, DT40 TDP1 CPT inconclusive, IL1B secr inh 20, TDP1 cell noCPT inconclusive, HT1080NT lethal -3% and HT1080 IDH1KD tx -15%.
Screening COc1ccc(-c2cc(C(=O)Nc3cc(OC)cc(C(=O)Nc4cccc(C(F)(F)F)c4)c3)[nH]n2)cc1 returned ELG1 repair inh -4%, DT40 TDP1 CPT 2.3µM*, IL1B secr inh 46, TDP1 cell noCPT 2.6µM*, HT1080NT lethal inconclusive and HT1080 IDH1KD tx inconclusive.
For CCCCCCNC(=O)n1cc(F)c(=O)[nH]c1=O the results were DT40 TDP1 CPT 11µM* and TDP1 cell noCPT 15µM*.
Screening C[C@H](NC(=O)c1[nH]cnc1C(=O)Nc1ccc(Cl)cc1)C(=O)OC(C)(C)C returned ELG1 repair inh inconclusive, DT40 TDP1 CPT inconclusive, IL1B secr inh -3, TDP1 cell noCPT inconclusive, HT1080NT lethal 13% and HT1080 IDH1KD tx 5%.
Screening CCn1nnc2cc(C(=O)Nc3ccc(OC)cc3)ccc21 returned DT40 TDP1 CPT -19% and TDP1 cell noCPT -10%.
For CCOC(=O)c1c(CN2CCC(C)CC2)n(C)c2cc(Br)c(OC)cc12 the results were ELG1 repair inh -17%, DT40 TDP1 CPT inconclusive, IL1B secr inh -13, TDP1 cell noCPT 16µM*, HT1080NT lethal 18% and HT1080 IDH1KD tx 0%.
Screening Cc1ccc(-c2nc3c4cnn(-c5cc(Cl)ccc5Cl)c4ncn3n2)cc1 returned DT40 TDP1 CPT -18% and TDP1 cell noCPT -10%.
Screening O=C(O)c1cccc(N/N=C/c2cc(Br)cc(Br)c2O)c1 returned ELG1 repair inh inconclusive, DT40 TDP1 CPT -1%, IL1B secr inh -3, TDP1 cell noCPT -3%, HT1080NT lethal -11% and HT1080 IDH1KD tx -8%.
O=C(Nc1ccc(Br)cc1)c1cc(Br)c(Br)s1 was read as DT40 TDP1 CPT inconclusive and TDP1 cell noCPT 19µM*.
`CCCCNC(=O)C(Sc1ccccc1)c1ccccc1` (stereo unspecified) gave ELG1 repair inh 15%, DT40 TDP1 CPT -18%, IL1B secr inh -5, TDP1 cell noCPT -4%, HT1080NT lethal 4% and HT1080 IDH1KD tx 2%.
